# Shown is part of a subset that was picked to be rich in hits.
# TTR transcr act = activators of transthyretin transcription; SH-SY5Y TTR promoter Gaussia luciferase, luminescence; 100% = recombinant luciferase protein wells; activation, % at 16.7 µM; hit rate 1.3% among 92,000; AID 1117267;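 active = activation above the mean of all tested compounds plus 3 SD, cut at about 9.5% in these data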;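 also: cells exposed to compounds for one day before reading; 0% = median of all test compound wells on the plate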
# HuH7 TTR inh = counter-screen for TTR activators: TTR transcription inhibitors in HuH7 cells | shares compounds with TTR transcr act | HuH7 TTR promoter-Gaussia luciferase reporter, luminescence | inhibition, % at 16.7 µM | hit rate 4% among 1,100 | AID 1117279;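 active = average inhibition above the solvent-only control wells' mean plus 3 SD, cut at about 15% in these data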;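 also: 0% = cells with DMSO only and 100% = cells with inhibitor control FD; inhibitors lower well luminescence so higher value means more inhibition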
# TTR act confirm = human TTR transcription activation, confirmation | shares compounds with TTR transcr act | SHSY5Y TTR promoter Gaussia luciferase, luminescence; 100% = purified Lucia enzyme wells, no cells | activation, % at 16.7 µM | 1,100 tested, under 10 active | AID 1117280;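 active = mean activation above a set limit taken from the earlier primary screen, cut at about 11% in these data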;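 also: 0% = DMSO-treated cells and 100% = recombinant Lucia luciferase without cells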
# The depositor's hits bear a star.
SMILES,TTR transcr act,others
O=C(Cn1cnc2ccccc2c1=O)N1CCOCC1,12.0*,HuH7 TTR inh=-10.3;TTR act confirm=0.1
CCOC(=O)c1cc2cc(F)ccc2nc1C,23.4*,HuH7 TTR inh=-3.5;TTR act confirm=-0.8
Cc1ccccc1Cn1cc(COC(=O)N2CCOCC2)nn1,0.4,
CNC(=O)[C@@H]1CC=C[C@@H]2CCN(c3ccccc3)C(=O)[C@@H]21,-1.1,
Cc1ccc(S(=O)(=O)NC(=O)Nc2nnc(C3CC3)s2)cc1,-0.7,
COC[C@@H]1CCCN1c1ccc2c(c1)O[C@@H]1CCN(C1)S2(=O)=O,0.9,
COC(=O)C[C@H]1CC[C@@H]2[C@H](COc3ccc(NC(=O)c4cnccn4)cc3C(=O)N2C)O1,0.1,
Nc1nc(NCCCN2CCOCC2)nc(Nc2ccc(Cl)cc2)c1[N+](=O)[O-],12.5*,HuH7 TTR inh=-8.0;TTR act confirm=0.2
CCSc1nc(C)c(C(C)=O)cc1C#N,0.0,
CSc1ccc(CNCC(O)c2ccccc2)cc1 (stereo not drawn),4.2,
C[C@@H]1CCCCO[C@@H](CN(C)Cc2ccc(C(=O)O)cc2)[C@@H](C)CN([C@H](C)CO)C(=O)c2cc(NS(C)(=O)=O)ccc2O1,-0.5,
COc1cc(OC)cc(C(C)c2ccc(-c3ccccc3)cc2)c1 (stereo not drawn),-0.4,
COc1cc2cc(CN(CCO)C(=O)c3cccs3)c(=O)[nH]c2cc1OC,32.6*,HuH7 TTR inh=-10.9;TTR act confirm=0.2
Cc1ccc(NCCC(=O)c2cccc([N+](=O)[O-])c2)c(C)c1,16.4*,HuH7 TTR inh=-1.9;TTR act confirm=-0.1
COP(=O)(O)C(COCCC(CC(C)C)NC(=O)OCc1ccccc1[N+](=O)[O-])NC(=O)OCc1ccccc1 (stereo not drawn),0.3,
COC(=O)[C@]12CCCCC=C1N(Cc1ccc(OC)cc1)C(=O)[C@@H]2CC(=O)N1CCOCC1,1.4,
O=C/C(=C\Nc1ccc(Br)cc1)c1nc2ccccc2o1,2.6,
Cc1cccc(N2CCN(C(=O)Cn3cccc3C(=O)c3ccccc3)CC2)c1C,1.4,
Cc1cc(C)nc(NC(=S)N2CCN(c3ccc(Cl)c(Cl)c3)CC2)c1,-2.0,
CSCCC(NC(=O)C1CCC(C)CC1)C(=O)O (stereo not drawn),57.5*,HuH7 TTR inh=7.0;TTR act confirm=2.9
C[C@H]1CCCN1c1cccc2c1S(=O)(=O)N1CC[C@@H](C1)O2,0.5,
COc1ccc(C2NC(=O)c3ccccc3N2)cc1COc1ccc(NC(C)=O)cc1 (stereo not drawn),1.4,
CC(=Nc1ccccc1)C1=C(O)COC1=O,17.9*,HuH7 TTR inh=-6.4;TTR act confirm=-0.2
Cc1ccc(S(=O)(=O)N(C)C)cc1NC(=O)CSc1ccc2c(c1)OCCO2,2.2,
CC1(C)C(CO)=CC(=O)C2=C1SCC(=O)N2,11.3*,HuH7 TTR inh=-9.2;TTR act confirm=0.3
SMILES,TTR transcr act,others
Cc1cc(C)cc(NC(=O)O[C@@H]2CC[C@@]34CCCN3C(=O)CCC[C@H]4C2)c1,-1.5,
Cc1ccc(C(=O)Nc2ccc(OCc3ccccc3)cc2)s1,0.3,
N#Cc1cccc(NC(=O)OC2CC3CC2[C@H]2CCCCN2C3)c1 (stereo partly drawn),-0.8,
CCCCOCCCNC(=O)C[C@H]1C[C@@]2(C(=O)OC)C(=C[C@H](C3CCCC3)O[C@@H]2C)N(Cc2cccc3ccccc23)C1=O,-1.1,
COc1c(O)cccc1[C@@H](O)C1CCN(CCc2ccc(F)cc2)CC1,70.1*,HuH7 TTR inh=-3.8;TTR act confirm=-0.2
CC/C=C\[C@H](O)[C@H](O)C1=C(C)C(=O)[C@]2(O1)C(=O)N[C@@](OC)(C(=O)c1ccccc1)[C@@H]2O,-1.2,
COc1ccc(CNC(=S)N/N=C/c2ccncc2)cc1,0.5,
c1ccc(-c2nn(Cc3ncco3)c3ccccc23)cc1,1.6,
C[C@H]1CN([C@@H](C)CO)S(=O)(=O)c2ccc(Br)cc2O[C@H]1CN(C)Cc1ccccc1,1.2,
O=C(OCc1cn(Cc2ccc(F)c(F)c2)nn1)N1CCCC1,-0.4,
N#Cc1ccc(NC(=O)OC2CC3CC2[C@H]2CCCCN2[C@H]3Cc2ccccc2)cc1 (stereo partly drawn),-0.4,
C[C@H]1[C@@H](OC(=O)NCc2ccccc2Cl)CC[C@@]23CCCN2C(=O)CCC[C@@H]13,-2.4,
C[C@H](NC(=O)OCc1ccccc1)P(=O)(O)O,-0.7,
CCN(CC(=O)Nc1ccc(NC(C)=O)cc1)C(=O)c1c(-c2c(F)cccc2Cl)noc1C,17.0*,HuH7 TTR inh=-10.2;TTR act confirm=-0.3
O=C(COc1ccc(Cl)cc1)NCc1nnc(SCC(=O)NCc2ccc3c(c2)OCO3)o1,-0.8,
Cc1c(C2(O)CCCCC2)[nH]c2cnccc12,1.1,
Cc1cccc2c3nc4ccccc4nc3n(C)c12,-0.5,
CS(=O)(=O)c1ccc(C(=O)OCC#CCSc2nnc(-c3cccc4ccccc34)o2)cc1,-0.9,
COc1ccc(C2OCCNC3C2C(=O)N(Cc2ccc(OC)cc2OC)C3Cc2ccccc2)cc1 (stereo not drawn),-0.5,
COc1cc(OC)cc(C(=O)Nc2ccccc2N2CCOCC2)c1,-1.4,
CCOC(=O)[C@@]12CCC3=C1N(CCC3)C(=O)[C@H](CC(=O)N1CCCC1)C2,-1.5,
CC(=O)NC1(c2ccccc2)CCN(C(=O)N2CCOCC2)CC1,1.4,
CCOCCn1c(CN2CCc3ccccc3C2)nc2c1c(=O)n(C)c(=O)n2C,12.8*,HuH7 TTR inh=2.5;TTR act confirm=-0.5
O[C@@H]1CN(CC2CCCCC2)[C@@H](c2ccccc2)C[C@H]1n1cc(C2CC2)nn1,-0.1,
O=C(Nc1ccccc1Cl)OC1CC2CC1[C@H]1CCCCN1[C@H]2Cc1ccccc1 (stereo partly drawn),-0.7,
SMILES,TTR transcr act,others
CC(C)CNS(=O)(=O)CC1NCc2cc3c(cc21)OCO3 (stereo not drawn),0.3,
Cc1nnc(SCc2nc3ccccc3[nH]2)s1,5.0,
c1ccc(C2CCC3(CC2)CCC3NCc2cccs2)cc1 (stereo not drawn),0.9,
O=C(O)CC1(C(=O)O)CCCC1,-1.8,
C[C@H]1[C@H](N(Cc2cccs2)Cc2cccs2)CC[C@@]23CCCN2C(=O)CCC[C@@H]13,1.4,
CCN1CCCC(NC(=O)c2scc3c2CCCC3)C1 (stereo not drawn),-0.5,
CCN1CCCCC(NC(=O)Cc2ccccc2)C1=O (stereo not drawn),1.9,
COc1ccc(-n2cc(COC(=O)NCCc3ccccc3)nn2)cc1,11.0*,HuH7 TTR inh=-7.8;TTR act confirm=-0.5
Cc1cccc(N2CCN(C(=S)NC3CCCCC3)CC2)c1C,12.2*,HuH7 TTR inh=11.9;TTR act confirm=0.6
Cn1cnnc1SCC(=O)Nc1ccccc1,0.2,
COC(=O)[C@]12C[C@H](CC(=O)N3CCCC3)C(=O)N(Cc3cccc4ccccc34)C1=C[C@H](C(C)(C)C)O[C@@H]2C,-1.8,
O=C(Cn1cnc2ccccc2c1=O)NCCC(=O)N1CCN(Cc2ccccc2)CC1,-1.5,
Cc1cccc(NS(=O)(=O)c2ccc3c(c2)CCC(=O)N3)c1,2.4,
CN1C2=N[C@H](c3ccc(Br)cc3)CC(=O)N2/C(=C\c2ccccc2)[C@@H]1c1ccccc1,-0.3,
Cc1nc(CN(C)c2ncnc3ccc(-c4ccc5c(c4)OCO5)cc23)cs1,-0.8,
C#CCCC(=O)Nc1sc2c(c1-c1nc3ccccc3s1)CCN(C(C)C)C2,-0.1,
COC(CNC(=O)[C@H](Cc1ccccc1)NC(C)(C)C(=O)NC1CCCCC1)OC,-2.1,
Cc1cccc(C(=O)c2ccccc2C(=O)O)c1,10.7*,HuH7 TTR inh=-7.0;TTR act confirm=1.0

# Bioassay records (PubChem BioAssay)
